Measurements published in PubChem BioAssay (Tox21).
Inconclusive results are not listed. The source made the active and inactive calls. Unless noted, the call rests on the fitted dose curve; in most records, active means well fitted curve in the direction sought with a large enough effect in the repeat runs; inconclusive means weak or mixed curves; inactive means no such curve, though single readings can be large; an effect the other way counts as inactive or inconclusive.

How the values were obtained:
[1] = qHTS assay to identify small molecule agonists of the peroxisome proliferator-activated receptor delta (PPARd) signaling pathway - cell viability counter screen (AID 743211); further: nearly all actives have a fitted effect of over 55% in size
How it was run: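 In the same wells used for beta-lactamase reporter measurement, cytotoxicity is scored by CellTiter-Glo. HEK293H PPARd-bla cells receive compound for 17 h at 37C following a 5 h settling period.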

[2] = target: Peroxisome proliferator-activated receptor delta (Homo sapiens) (UniProt Q03181); experiment: qHTS assay to identify small molecule agonists of the peroxisome proliferator-activated receptor delta (PPARd) signaling pathway (AID 743212; calls by dose curve)
Sequence of Peroxisome proliferator-activated receptor delta (Homo sapiens) (Q03181 whole entry, looked up): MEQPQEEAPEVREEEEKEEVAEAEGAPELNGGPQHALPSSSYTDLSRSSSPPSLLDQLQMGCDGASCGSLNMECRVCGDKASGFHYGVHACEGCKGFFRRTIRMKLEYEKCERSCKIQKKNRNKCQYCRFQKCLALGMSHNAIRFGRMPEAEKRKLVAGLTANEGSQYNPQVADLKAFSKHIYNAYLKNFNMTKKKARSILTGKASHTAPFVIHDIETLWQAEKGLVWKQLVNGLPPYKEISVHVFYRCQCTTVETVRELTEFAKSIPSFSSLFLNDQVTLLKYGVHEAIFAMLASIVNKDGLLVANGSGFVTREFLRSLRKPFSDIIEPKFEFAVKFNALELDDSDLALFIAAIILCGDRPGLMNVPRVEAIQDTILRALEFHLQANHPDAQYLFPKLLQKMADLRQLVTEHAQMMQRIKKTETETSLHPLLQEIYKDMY
How it was run: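 HEK293H PPARd-bla cells; 5 h preincubation 37 C/5% CO2; compound (DMSO) 37 C; LiveBLAzer B/G FRET substrate 2 h RT; fluorescence intensity.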

[3] = qHTS assay to identify small molecule antagonists of the peroxisome proliferator-activated receptor delta (PPARd) signaling pathway - cell viability counter screen (AID 743213); further: nearly all actives have a fitted effect of over 50% in size
How it was run: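 PPARd-bla HEK293H cells were treated with compounds plus agonist L165041 (300 nM final) for 17 h at 37 C. Viability was then read in the same wells by CellTiter-Glo luminescence after 30 min at room temperature.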

[4] = target: Bile acid receptor (Homo sapiens) (UniProt Q96RI1); experiment: qHTS assay to identify small molecule antagonists of the farnesoid-X-receptor (FXR) signaling pathway (AID 743217; active means well fitted inhibition curve with a large enough effect in the signal ratio in the repeat runs, not every such curve was filed as active; the % refers to the signal ratio)
Sequence of Bile acid receptor (Homo sapiens) (Q96RI1 whole entry, looked up): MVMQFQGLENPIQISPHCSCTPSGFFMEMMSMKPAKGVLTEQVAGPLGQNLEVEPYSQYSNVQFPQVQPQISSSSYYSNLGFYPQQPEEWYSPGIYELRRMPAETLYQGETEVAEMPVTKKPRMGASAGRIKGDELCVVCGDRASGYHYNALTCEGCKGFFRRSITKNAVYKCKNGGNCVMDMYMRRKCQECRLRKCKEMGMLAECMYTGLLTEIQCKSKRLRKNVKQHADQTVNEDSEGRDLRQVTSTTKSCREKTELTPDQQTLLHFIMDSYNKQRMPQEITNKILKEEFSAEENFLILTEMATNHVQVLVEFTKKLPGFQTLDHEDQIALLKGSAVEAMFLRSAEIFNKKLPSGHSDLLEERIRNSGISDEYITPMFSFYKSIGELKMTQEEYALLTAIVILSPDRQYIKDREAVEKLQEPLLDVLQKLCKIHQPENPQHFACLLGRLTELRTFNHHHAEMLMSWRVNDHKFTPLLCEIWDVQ
How it was run: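 Antagonist mode against 50 uM (final) chenodeoxycholic acid stimulation in FXR-bla HEK 293T cells, 16 h at 37 °C. Inhibition detected as reduced beta-lactamase activity via LiveBLAzer B/G FRET fluorescence after 2 h at room temperature.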

[5] = qHTS assay to identify small molecule agonists of the farnesoid-X-receptor (FXR) signaling pathway - cell viability counter screen (AID 743218); further: nearly all actives have a fitted effect of over 45% in size
How it was run: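 Cytotoxicity counter-screen run in parallel, same wells: FXR-UAS-bla HEK 293T cells dosed 16 h at 37 C, viability read by CellTiter-Glo luminescence after 30 min at room temperature.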

[6] = qHTS assay to identify small molecule antagonists of the farnesoid-X-receptor (FXR) signaling pathway - cell viability counter screen (AID 743221; active means well fitted cell-killing curve with a large enough effect in the repeat runs, not every such curve was filed as active; further: nearly all actives have a fitted effect of over 50% in size)
How it was run: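 Here viability was scored by luminescence after CellTiter-Glo addition to wells already read for beta-lactamase. Prior treatment: compound plus CDCA (50 uM final), 16 h, 37 C, HEK 293T FXR-bla cells.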

[7] = target: Vitamin D3 receptor (Homo sapiens) (UniProt P11473); experiment: qHTS assay to identify small molecule agonists of the vitamin D receptor (VDR) signaling pathway (AID 743222; calls by dose curve)
Sequence of Vitamin D3 receptor (Homo sapiens) (P11473 whole entry, looked up): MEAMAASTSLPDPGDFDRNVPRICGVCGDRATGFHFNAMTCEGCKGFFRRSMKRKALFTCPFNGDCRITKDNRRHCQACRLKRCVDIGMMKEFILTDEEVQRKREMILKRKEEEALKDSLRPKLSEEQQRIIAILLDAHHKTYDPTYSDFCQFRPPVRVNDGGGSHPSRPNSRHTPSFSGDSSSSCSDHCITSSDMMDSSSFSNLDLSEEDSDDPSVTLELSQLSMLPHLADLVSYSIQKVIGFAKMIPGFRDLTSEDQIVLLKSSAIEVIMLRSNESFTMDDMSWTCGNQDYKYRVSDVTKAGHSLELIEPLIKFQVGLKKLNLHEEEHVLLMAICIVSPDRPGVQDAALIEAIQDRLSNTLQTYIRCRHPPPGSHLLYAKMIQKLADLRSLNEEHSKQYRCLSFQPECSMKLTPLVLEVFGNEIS
How it was run: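 Quantitative HTS agonist-mode screen: compounds in DMSO were pin-transferred onto VDR-bla cells and incubated 16 h at 37C, 5% CO2. Reporter activity was detected with LiveBLAzer B/G FRET substrate after 2 h at room temperature.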

[8] = qHTS assay to identify small molecule agonists of the vitamin D receptor (VDR) signaling pathway - cell viability counter screen (AID 743224); further: series mostly up to about 63 µM; nearly all actives have a fitted effect of over 50% in size
How it was run: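 Viability is measured in the same wells as the VDR-bla reporter assay: after 16 h compound treatment and 2 h substrate loading, CellTiter-Glo is added and luminescence read 30 min later.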

[9] = qHTS assay to identify small molecule antagonists of the vitamin D receptor (VDR) signaling pathway - cell viability counter screen (AID 743225); further: nearly all actives have a fitted effect of over 50% in size
How it was run: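 Compounds were pinned onto VDR-bla HEK 293T cells together with 1-alpha,25-dihydroxyvitamin D3 at 3 nM final. After 16 h at 37C and 5% CO2 plus the reporter readout, cell viability was measured by CellTiter-Glo luminescence (30 min, room temperature).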

[10] = qHTS assay to identify small molecule agonists of the NFkB signaling pathway (AID 1159509; active means well fitted curve in the direction sought with a large enough effect in the signal ratio in the repeat runs, not every such curve was filed as active; the % refers to the signal ratio; further: series mostly up to about 61 µM)
How it was run: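 ME-180 NFkB-bla, 2,000 cells/well, overnight plating; cpd pinned in DMSO, 5 h 37 C; B/G FRET substrate 1.5 h RT; ex 405, em 460/530 nm.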

[11] = qHTS assay to identify small molecule agonists of the NFkB signaling pathway - cell viability counter screen (AID 1159515; calls by dose curve; further: series mostly up to about 61 µM; nearly all actives have a fitted effect of over 55% in size)
How it was run: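 Multiplexed viability readout: after the 5 hr compound exposure and 1.5 hr FRET substrate step, CellTiter-Glo reagent went into the same NFkB-bla ME-180 wells; ATP luminescence was measured after 30 min at room temperature.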

[12] = qHTS assay to identify small molecule agonists of the endoplasmic reticulum stress response signaling pathway (AID 1159516; active means well fitted activation curve with a large enough effect in the signal ratio in the repeat runs, not every such curve was filed as active; the % refers to the signal ratio)
How it was run: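 Tox21 10K library screened in quantitative HTS format on ESRE-bla HeLa cells, a beta-lactamase reporter under ER stress response element control; 5 hr treatment, FRET read.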

[13] = qHTS assay to identify small molecule agonists of the endoplasmic reticulum stress response signaling pathway - cell viability counter screen (AID 1159517; calls by dose curve)
How it was run: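 HeLa cells carrying an ESRE-driven beta-lactamase reporter receive compound for 5 hr at 37 C. Cell viability is then gauged with CellTiter-Glo by luminescence, 30 min at room temperature.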

[14] = qHTS assay to identify small molecule antagonists of the retinoid-related orphan receptor gamma (ROR-gamma) signaling pathway - cell viability counter screen (AID 1159520); further: nearly all actives have a fitted effect of over 50% in size
How it was run: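 Cytotoxicity was read from cellular ATP (CellTiter-Glo luminescence) after 16 hr at 37 C with 1 uM doxycycline induction. The inducer was added 2 hr after compound transfer to Tet-on ROR gamma CHO cells.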

[15] = target: Nuclear receptor ROR-gamma (Homo sapiens) (UniProt P51449); experiment: qHTS assay to identify small molecule antagonists of the retinoid-related orphan receptor gamma (ROR-gamma) signaling pathway (AID 1159521)
How it was run: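 Test compounds were applied to Tet-on RORγ CHO cells 2 h ahead of doxycycline hyclate (1 uM final). Luciferase reporter activity was quantified by luminescence after 16 h at 37 C and 5% CO2.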

[16] = qHTS assay to identify small molecule agonists of the AP-1 signaling pathway - cell viability counter screen (AID 1159525; calls by dose curve; further: nearly all actives have a fitted effect of over 55% in size)
How it was run: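 Luminescent ATP readout (Cell Titer Glo, 30 min RT), normalised to DMSO and tetra n-octyl ammonium bromide controls. Cells were ME-180 AP-1-bla in 0.5% dialyzed FBS Opti-MEM, with a 5 h, 37 °C compound exposure.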

[17] = qHTS assay to identify small molecule agonists of the AP-1 signaling pathway (AID 1159526; calls by dose curve)
[18] = target: Peroxisome proliferator-activated receptor delta (Homo sapiens) (UniProt Q03181); experiment: qHTS assay to identify small molecule antagonists of the peroxisome proliferator-activated receptor delta (PPARd) signaling pathway (AID 743215; active means well fitted inhibition curve with a large enough effect in the signal ratio in the repeat runs, not every such curve was filed as active; the % refers to the signal ratio;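 further: cells stimulated with agonist L165041 at 300 nM final during compound exposure; series mostly up to about 62 µM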)
How it was run: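 Inhibition of L165041-driven (300 nM final) PPARd signaling is scored in HEK293H UAS-bla cells. Exposure lasts 17 h at 37 C; beta-lactamase activity is then read by FRET substrate fluorescence after 2 h at room temperature.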

[19] = target: Bile acid receptor (Homo sapiens) (UniProt Q96RI1); experiment: qHTS assay to identify small molecule agonists of the farnesoid-X-receptor (FXR) signaling pathway (AID 743220; active means well fitted activation curve with a large enough effect in the signal ratio in the repeat runs, not every such curve was filed as active; the % refers to the signal ratio)
How it was run: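 Beta-lactamase reporter under UAS control in GeneBLAzer FXR HEK 293T cells (5000/well) measured with LiveBLAzer FRET substrate after 2 h at room temperature. Compound exposure lasted 16 h at 37C.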

[20] = target: Vitamin D3 receptor (Homo sapiens) (UniProt P11473); experiment: qHTS assay to identify small molecule antagonists of the vitamin D receptor (VDR) signaling pathway (AID 743223; active means well fitted inhibition curve with a large enough effect in the signal ratio in the repeat runs, not every such curve was filed as active; the % refers to the signal ratio)
How it was run: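 Inhibition of agonist-driven VDR signalling is scored in VDR-bla cells: 3 nM final 1alpha,25-dihydroxyvitamin D3 plus compound, 16 h at 37C, then beta-lactamase detection by FRET substrate fluorescence after 2 h.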

Measured: Potency

CCOP(=S)(OCC)Oc1cc(-c2ccccc2)on1
not listed: [18] | [19] | [20]
inactive: all other assays above

CCC(Cl)[N+](=O)[O-] (configuration not stated)
not listed: [9]
inactive: all other assays above

N#CCCC#N
not listed: [5] | [7]
inactive: all other assays above

CCC(C)(C)c1cc(-n2nc3ccccc3n2)c(O)c(C(C)(C)CC)c1
not listed: [4] | [5] | [19]
inactive: all other assays above

C[C@@H]1CN(C2CCC(C#N)(c3ccc(F)cc3)CC2)CC[C@]1(C(=O)O)c1ccccc1 (some centres not stated)
not listed: [5] | [7]
inactive: all other assays above

CNC(=O)N(C)c1nc2ccccc2s1
not listed: [7] | [20]
inactive: all other assays above

Nc1c(Br)cc([N+](=O)[O-])cc1[N+](=O)[O-]
not listed: [5]
inactive: all other assays above

CCCCN(CCCCO)N=O
not listed: [4] | [19]
inactive: all other assays above

O=[N+]([O-])c1ccc2c3c(cccc13)CC2
not listed: [8]
inactive: all other assays above

COc1ccc(C(=O)N2CCCC2=O)cc1
not listed: [4] | [7] | [19]
inactive: all other assays above

CCOc1nc(C(Cl)(Cl)Cl)ns1
not listed: [4] | [7] | [19]
inactive: all other assays above

C=C(C)[C@@H]1CC=C(C=O)CC1
not listed: [5] | [7] | [9] | [18] | [20]
inactive: all other assays above

NC(=O)O
not listed: [4] | [19]
inactive: all other assays above

CCC#N
not listed: [7] | [18]
inactive: all other assays above

CC(=O)CCc1ccc2c(c1)OCO2
not listed: [7] | [8] | [20]
inactive: all other assays above

CS(=O)(=O)c1cc(C(F)(F)F)ccc1C(=O)c1cnoc1C1CC1
not listed: [4] | [9] | [19]
inactive: all other assays above
